Results filed as inconclusive are left out. Calls of active or inactive are those of the source. Calls come from the whole dose curve; as a rule, active = well fitted curve in the direction sought with a large enough effect; inconclusive = small, poorly fitted or top-dose-only effect, or another doubt; inactive = no such curve, though single readings can be large; an effect the other way counts as inactive or inconclusive.
Columns and labels:
MCC-13 = experiment: qHTS assay to identify novel small-molecules to repurpose for Merkel cell carcinoma treatment (AID 1296009); conditions: MCC and control cell lines, CellTiter-Glo viability, 72 h; series mostly up to 46 µM; note: nearly all actives have a fitted effect of over 60% in size
Summary of the method: (§1)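 Cells were treated for 72 hr at 37 degree celsius with compounds in 8- or 11-point dose response. Viability was read by CellTiter-Glo luminescence, normalized to no-cell (cytotoxicity) and DMSO controls.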

MCC-26 = experiment: as above; conditions: MCC and control cell lines, CellTiter-Glo viability, 72 h; series mostly up to 46 µM
Summary of the method: as §1

MKL-1 = experiment: as above; conditions: MCC and control cell lines, CellTiter-Glo viability, 72 h; series mostly up to 46 µM
Summary of the method: as §1

UISO = experiment: as above; conditions: MCC and control cell lines, CellTiter-Glo viability, 72 h; series mostly up to 46 µM
Summary of the method: as §1

C33A = experiment: Primary qHTS to identify gynecologic anti-cancer compounds using libraries of approved drugs and bioactive compounds (AID 1345084); conditions: Gynecologic cancer cell panel viability, ATPlite luminescence, 48 h; series mostly up to 57.5 µM; note: nearly all actives have a fitted effect of over 55% in size
Summary of the method: (§2)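 Cells, 1,000 per well, were allowed to settle for 16 h at 37 C before compound addition. Five concentrations were tested for 48 h, and viability was read by ATPlite luminescence after 15 min at room temperature.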

CAOV3 = experiment: as above; conditions: Gynecologic cancer cell panel viability, ATPlite luminescence, 48 h; series mostly up to 57.5 µM
Summary of the method: as §2

CASKI = experiment: as above; conditions: Gynecologic cancer cell panel viability, ATPlite luminescence, 48 h; series mostly up to 57.5 µM
Summary of the method: as §2

Es-2 = experiment: as above; conditions: Gynecologic cancer cell panel viability, ATPlite luminescence, 48 h; series mostly up to 57.5 µM
Summary of the method: as §2

HeLa = experiment: as above; conditions: Gynecologic cancer cell panel viability, ATPlite luminescence, 48 h; series mostly up to 57.5 µM
Summary of the method: as §2

Hek293T = experiment: as above; conditions: Gynecologic cancer cell panel viability, ATPlite luminescence, 48 h, control line for the selectivity index; series mostly up to 57.5 µM
Summary of the method: as §2

JEG-3 = experiment: as above; conditions: Gynecologic cancer cell panel viability, ATPlite luminescence, 48 h; series mostly up to 57.5 µM
Summary of the method: as §2

OV90 = experiment: as above; conditions: Gynecologic cancer cell panel viability, ATPlite luminescence, 48 h; series mostly up to 57.5 µM
Summary of the method: as §2

PA-1 = experiment: as above; conditions: Gynecologic cancer cell panel viability, ATPlite luminescence, 48 h; series mostly up to 57.5 µM
Summary of the method: as §2

SKOV3 = experiment: as above; conditions: Gynecologic cancer cell panel viability, ATPlite luminescence, 48 h; series mostly up to 57.5 µM
Summary of the method: as §2

Tov-21-G = experiment: as above; conditions: Gynecologic cancer cell panel viability, ATPlite luminescence, 48 h; series mostly up to 57.5 µM
Summary of the method: as §2

Tov112D = experiment: as above; conditions: Gynecologic cancer cell panel viability, ATPlite luminescence, 48 h; series mostly up to 57.5 µM
Summary of the method: as §2

[1] = Drug repurposing screens with cells derived from glioblastoma tumor samples (AID 1345199); conditions: GBM patient neurospheres viability, ATP luminescence, 48 h; note: nearly all actives have a fitted effect of over 40% in size
Summary of the method: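 Four patient lines of CD133+ GBM neurospheres were screened at several concentrations; hits were retested in those lines plus three slower-growing GBM lines, using 48-hour treatment and ATP-based viability.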

MKL-2 = experiment: qHTS assay to identify novel small-molecules to repurpose for Merkel cell carcinoma treatment (AID 1296009); conditions: MCC and control cell lines, CellTiter-Glo viability, 72 h; series mostly up to 46 µM; note: nearly all actives have a fitted effect of over 60% in size
Summary of the method: as §1

WaGa = experiment: as above; conditions: MCC and control cell lines, CellTiter-Glo viability, 72 h; series mostly up to 46 µM
Summary of the method: as §1

[2] = at 45.9 µM (top of the series), tumour line B
[3] = at 45.9 µM (top of the series), tumour line D
[4] = at 46.1 µM (top of the series), tumour line C
% is set by controls: 0 for no effect and ±100 for the full control effect; potency is the fitted concentration of half-maximal effect.

C=C1C[C@H]2[C@@H]3C=C(C)C4=CC(=O)CC[C@]4(C)[C@H]3CC[C@]2(C)[C@@]1(OC(C)=O)C(C)=O
inactive: Potency (MCC-13) | Potency (MCC-26) | Potency (MKL-1) | Potency (UISO) | Potency (C33A) | Potency (CAOV3) | Potency (CASKI) | Potency (Es-2) | Potency (HeLa) | Potency (Hek293T) | Potency (JEG-3) | Potency (OV90) | Potency (PA-1) | Potency (SKOV3) | Potency (Tov-21-G) | Potency (Tov112D) | activity, negative = cell killing [1, 2] -28.2% | activity, negative = cell killing [1, 3] -24.4% | activity, negative = cell killing [1, 4] -11.9%

CCOC(=O)COc1ccc2c(C)c(CCN(CC)CC)c(=O)oc2c1Cl
active: Potency (SKOV3) 15.8 µM | Potency ([1]; tumour line A) 11.2 µM
inactive: Potency (MCC-13) | Potency (MCC-26) | Potency (UISO) | Potency (C33A) | Potency (CASKI) | Potency (HeLa) | Potency (Hek293T) | Potency (JEG-3) | Potency (OV90) | Potency (PA-1) | Potency (Tov112D) | activity, negative = cell killing [1, 2] -13.9% | activity, negative = cell killing [1, 4] -21.4%

Clc1ccc2c(c1)CCc1cccnc1C2=C1CCNCC1
inactive: Potency (MCC-13) | Potency (MCC-26) | Potency (C33A) | Potency (Es-2) | Potency (HeLa) | Potency (Hek293T) | Potency (JEG-3) | Potency (PA-1) | Potency (Tov-21-G) | Potency (Tov112D) | activity, negative = cell killing [1, 4] 0.244%
active: Potency (MKL-2) 26.6 µM | Potency ([1]; tumour line A) 5.01 µM | Potency ([1]; tumour line B) 12.6 µM | Potency ([1]; tumour line D) 20 µM

C[C@H]1C[C@H]2[C@@H]3CCC4=CC(=O)C=C[C@]4(C)[C@@]3(Cl)[C@@H](O)C[C@]2(C)[C@@]1(O)C(=O)CO
inactive: Potency (MCC-13) | Potency (MCC-26) | Potency (MKL-1) | Potency (UISO) | Potency (WaGa) | Potency (C33A) | Potency (CASKI) | Potency (Es-2) | Potency (HeLa) | Potency (Hek293T) | Potency (JEG-3) | Potency (OV90) | Potency (PA-1) | Potency (SKOV3) | Potency (Tov-21-G) | Potency (Tov112D) | activity, negative = cell killing [1, 2] -17% | activity, negative = cell killing [1, 3] -11.6% | activity, negative = cell killing ([1]; at 46 µM (top of the series), tumour line A) -29.5% | activity, negative = cell killing [1, 4] -24.3%

Source: PubChem BioAssay (NCATS)
